This is an account of results in PubChem BioAssay (EPA / NIEHS).

The source made the active and inactive calls. How the source made its calls: active means hit-call score of the fitted dose curve at least 0.9, where 1 is the maximum; inactive means score below 0.9.

Conditions in all cases: mRNA level, 48 h; actives raise or lower the signal
Read-out in test [1]: Tumor necrosis factor receptor superfamily member 6 (Homo sapiens) (UniProt P25445)
In words: LTEA_HepaRG_FAS: Life Technologies and Expression Analysis (LTEA) Assay for Fas cell surface death receptor (FAS) using HepaRG (AID 2283447). The method in brief: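 FAS transcript level was measured by TaqMan qRT-PCR against three housekeeping genes after 48 h chemical exposure. Cells were HepaRG, 0.5% DMSO vehicle, with a top concentration of 100 uM and half-log dilutions over eight points, in duplicate.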

Read-out in test [2]: Cyclin Dependent Kinase Inhibitor 1A (CDKN1A), CDKN1A (gene 1026)
Nature of the test: LTEA_HepaRG_CDKN1A: Life Technologies and Expression Analysis (LTEA) Assay for Cyclin Dependent Kinase Inhibitor 1A (CDKN1A) using HepaRG (AID 2283450). The method in brief:
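Differentiated HepaRG cells in serum-free induction medium, exposed 48 h in duplicate to eight half-log concentrations up to 100 uM in 0.5% DMSO. mRNA measured by TaqMan qRT-PCR, normalized to ACTB, GAPDH, POLR2A; bidirectional fit versus DMSO.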

Read-out in test [3]: Cyclin D1 (CCND1), CCND1 (gene 595)
In words: LTEA_HepaRG_CCND1: Life Technologies and Expression Analysis (LTEA) Assay for Cyclin D1 (CCND1) using HepaRG (AID 2283451). The method in brief:
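Differentiated HepaRG cells exposed 48 h in serum-free induction medium to eight half-log concentrations from 100 uM top, 0.5% DMSO, duplicates. CCND1 mRNA measured by Fluidigm TaqMan qRT-PCR, normalised to ACTB, GAPDH, POLR2A; bidirectional fit.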

Read-out in test [4]: catalase (CAT), CAT (gene 847)
Nature of the test: LTEA_HepaRG_CAT: Life Technologies and Expression Analysis (LTEA) Assay for catalase (CAT) using HepaRG (AID 2283452). The method in brief: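 Expression of CAT was quantified by TaqMan qRT-PCR with ACTB/GAPDH/POLR2A normalization after 48 h chemical exposure of HepaRG. Eight-point half-log series, top 100 uM, in 0.5% DMSO; gain or loss fitted against vehicle.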

Read-out in test [5]: flavin-containing dimethylaniline monooxygenases 3 (FMO3), FMO3 (gene 2328)
In words: LTEA_HepaRG_FMO3: Life Technologies and Expression Analysis (LTEA) Assay for flavin-containing dimethylaniline monooxygenases 3 (FMO3) using HepaRG (AID 2283453). Summed up: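 HepaRG, 48 h exposure, 8-pt half-log series from 100 uM, 0.5% DMSO vehicle, duplicates; FMO3 transcript by Fluidigm TaqMan qRT-PCR, housekeeping-normalized; gain/loss fit vs DMSO.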

Read-out in test [6]: Cytochrome P450 (CYP1A1), CYP1A1 (gene 1543)
Nature of the test: LTEA_HepaRG_CYP1A1: Life Technologies and Expression Analysis (LTEA) Assay for Cytochrome P450 (CYP1A1) using HepaRG (AID 2283454). Summed up:
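Differentiated human HepaRG cells, after 48 h plating, exposed in duplicate for 48 h in serum-free induction medium to 8 half-log concentrations up to 100 uM in 0.5% DMSO. CYP1A1 mRNA by qRT-PCR, normalized to ACTB/GAPDH/POLR2A; bidirectional fit versus DMSO.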

Read-out in test [7]: CFLAR gene, CFLAR (gene 8837)
Nature of the test: LTEA_HepaRG_CFLAR: Life Technologies and Expression Analysis (LTEA) Assay for CFLAR gene using HepaRG (AID 2283455). Summed up: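 HepaRG, 48 h exposure, 8-pt conc-response (100 uM top, half-log), 0.5% DMSO vehicle, duplicates. CFLAR expression by qRT-PCR; ACTB/GAPDH/POLR2A normalization; gain or loss fit vs DMSO baseline.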

Read-out in test [8]: Forkhead box O1 (FOXO1), FOXO1 (gene 2308)
In words: LTEA_HepaRG_FOXO1: Life Technologies and Expression Analysis (LTEA) Assay for Forkhead box O1 (FOXO1) using HepaRG (AID 2283456). The method in brief:
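Readout is FOXO1 transcript level by multiplexed qRT-PCR against three housekeeping genes, curve-fitted in both directions relative to 0.5% DMSO vehicle. Human HepaRG cultures received chemicals for 48 h, up to 100 uM in half-log steps.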

Read-out in test [9]: growth arrest and DNA damage 45 (GADD45A), GADD45A (gene 1647)
In words: LTEA_HepaRG_GADD45A: Life Technologies and Expression Analysis (LTEA) Assay for growth arrest and DNA damage 45 (GADD45A) using HepaRG (AID 2283458). Summed up:
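Differentiated HepaRG cells were exposed in duplicate for 48 h in serum-free induction medium to 8-point half-log concentrations up to 100 uM in 0.5% DMSO. GADD45A mRNA was measured by TaqMan qRT-PCR, normalized to ACTB, GAPDH and POLR2A, with bidirectional fitting versus DMSO.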

Read-out in test [10]: Forkhead box O3 (FOXO3), FOXO3 (gene 2309)
In words: LTEA_HepaRG_FOXO3: Life Technologies and Expression Analysis (LTEA) Assay for Forkhead box O3 (FOXO3) using HepaRG (AID 2283459). Summed up:
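HepaRG, 48 h post-dose; 8 conc., half-log from 100 uM, 0.5% DMSO, duplicates; serum-free induction medium. Readout: FOXO3 mRNA, TaqMan qRT-PCR, housekeeping-normalized. Bidirectional curve fit vs DMSO baseline.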

Read-out in test [11]: ABC Transporter (ABCB1), ABCB1 (gene 5243)
Nature of the test: LTEA_HepaRG_ABCB1: Life Technologies and Expression Analysis (LTEA) Assay for ABC Transporter (ABCB1) using HepaRG (AID 2283460). Summed up:
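Expression of ABCB1 was quantified by qRT-PCR against three housekeeping genes after human HepaRG cultures received test chemicals for 48 hours. Concentrations spanned eight half-log steps topping at 100 uM in 0.5% DMSO; gain or loss of signal was fitted relative to vehicle.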

Read-out in test [12]: ABC Transporter (ABCC3), ABCC3 (gene 8714)
In words: LTEA_HepaRG_ABCC3: Life Technologies and Expression Analysis (LTEA) Assay for ABC Transporter (ABCC3) using HepaRG (AID 2283462). Summed up: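 Differentiated human HepaRG cells exposed 48 h in serum-free induction medium, 0.5% DMSO vehicle, 8-point half-log series to 100 uM in duplicate. ABCC3 mRNA by qRT-PCR, normalised to ACTB, GAPDH, POLR2A; bidirectional fit vs DMSO.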

Read-out in test [13]: Cyclin D2 (CCND2), CCND2 (gene 894)
In words: LTEA_HepaRG_CCND2: Life Technologies and Expression Analysis (LTEA) Assay for Cyclin D2 (CCND2) using HepaRG (AID 2283449). Summed up:
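Read-out is CCND2 mRNA level measured by qRT-PCR in human HepaRG liver cells and normalised to three housekeeping genes. Chemicals were applied for 48 h at up to 100 uM, with gain or loss fitted relative to 0.5% DMSO.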

Read-out in test [14]: growth arrest and DNA damage 45 (GADD45B), GADD45B (gene 4616)
In words: LTEA_HepaRG_GADD45B: Life Technologies and Expression Analysis (LTEA) Assay for growth arrest and DNA damage 45 (GADD45B) using HepaRG (AID 2283461). Summed up: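 Differentiated human HepaRG cells in serum-free induction medium exposed 48 h in duplicate to eight concentrations, top 100 uM, half-log steps, 0.5% DMSO. GADD45B mRNA by TaqMan qRT-PCR, normalized to ACTB, GAPDH, POLR2A; bidirectional fit versus DMSO.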

Regarding `CSC(C)(C)C=NO`, the molecule was called inactive in test [1], in [2], in test [3], in test [4], in [5] and in test [6]. The call in test [7], in [8], in [9], in [10], in [11] and in [12] was inactive.

With `CCCCN(CCCC)SN(C)C(=O)Oc1cccc2c1OC(C)(C)C2`, the result in test [1], in [13], in test [2], in test [3], in test [4] and in test [5] was inactive. In addition, the molecule was called inactive in test [7], in test [8], in test [9], in test [10], in test [14] and in [12]. The AC50 in test [6] is 50 µM (active); in test [11] it was 23.2 µM (active).

Consider `OCC1CO1` (centres undefined), for which the molecule was called inactive in test [1], in [13], in [2], in test [3], in [4] and in test [5]. The molecule was called inactive in [6], in test [7], in [8], in [9], in test [10] and in test [11]. Moreover, the outcome in test [14] and in test [12] was inactive.

Turning to `O=[N+]([O-])c1ccccc1`, the molecule was classed as inactive in [13], in test [2], in test [3], in [4], in [5] and in test [7]. The call in [8], in [9], in [10], in test [11], in test [14] and in test [12] was inactive. For the same molecule, the AC50 in [6] was 50 µM (active).

In the case of `CCOc1ccc(C(C)(C)COCc2cccc(Oc3ccccc3)c2)cc1`, the molecule was called inactive in [1], in [2], in [3], in [4], in test [5] and in test [7]. For the same molecule, the result in test [8], in [9], in test [10], in test [14] and in test [12] was inactive. The AC50 was 41 µM (active) in test [6] and 8.69 µM (active) in test [11].

In the case of `O=[N+]([O-])c1ccc(Cl)c(Cl)c1`, the outcome in test [1], in [13], in [2], in test [3], in [4] and in [5] was inactive. Also, the call in [7], in [8], in test [9], in test [10], in [11] and in test [14] was inactive. In addition, the outcome in [12] was inactive. Moreover, the AC50 in test [6] was 5.16 µM (active).

Regarding `CCOC(=O)c1ccccc1C(=O)OCC`, the outcome in test [1], in test [13], in [2], in test [3], in test [4] and in [5] was inactive. The molecule was called inactive in [7], in test [8], in test [9], in test [10], in test [11] and in [14]. In test [12], the result was inactive. For the same molecule, in test [6], the AC50 is 74 µM (active).

`CCOS(=O)(=O)OCC`: the molecule was classed as inactive in test [1], in test [13], in test [2], in test [3], in test [4] and in [5]. Further, the result in [6], in [7], in [8], in test [9], in test [10] and in test [11] was inactive. In addition, the result in test [14] and in test [12] was inactive.

On to `CCCCN(CCCC)N=O`, for which the molecule was called inactive in [1], in [13], in test [2], in test [3], in [4] and in test [5]. Further, the molecule was called inactive in test [6], in test [7], in test [8], in test [9], in [10] and in [11]. The outcome in test [14] and in test [12] was inactive.

For `O=C(O)C(Cl)Cl`, the molecule was called inactive in test [1], in [13], in [2], in [3], in test [4] and in test [5]. Moreover, the molecule was called inactive in [6], in test [7], in test [8], in [9], in [10] and in test [11]. The molecule was called inactive in [14] and in [12].

Consider `CCCN(CCC)c1c([N+](=O)[O-])cc(C(C)C)cc1[N+](=O)[O-]`, for which the AC50 was 12.7 µM (active) in test [1]; 24.5 µM (active) in test [6]; 234 nM (active) in test [9]; 50 µM (active) in test [11]; 246 nM (active) in [12]. The molecule was called inactive in [13], in [2], in [3], in test [4], in [5] and in test [7]. In addition, the call in test [8], in test [10] and in test [14] was inactive.

With `ClC(Cl)(Cl)c1ccccc1`, the call in test [1], in test [13], in test [2], in test [3], in test [4] and in [5] was inactive. Further, the molecule was called inactive in test [6], in test [7], in test [8], in test [9], in [10] and in test [11]. The result in test [14] and in test [12] was inactive.
